Test results published in PubChem BioAssay (Tox21).
Results filed as inconclusive are left out. Unmarked numbers belong to inactive results. Activity calls are given as the source filed them. The call rests on the fitted dose curve; in most records, active means well fitted inhibition curve with a large enough effect in the repeat runs; inconclusive means weak or mixed curves; inactive means flat fitted curve, though single readings scatter.

The compounds below were run against Luciferin 4-monooxygenase (Photinus pyralis) (UniProt P08659) (assay: qHTS assay to identify small molecule inhibitors of firefly luciferase (AID 1224835; further: nearly all actives have a fitted effect of over 25% in size)). Conditions: purified P. pyralis luciferase, luminescence inhibition; series mostly up to 115 µM; activity change, negative = inhibition: at the top concentration.
Luciferin 4-monooxygenase (Photinus pyralis), sequence (P08659 whole entry, looked up): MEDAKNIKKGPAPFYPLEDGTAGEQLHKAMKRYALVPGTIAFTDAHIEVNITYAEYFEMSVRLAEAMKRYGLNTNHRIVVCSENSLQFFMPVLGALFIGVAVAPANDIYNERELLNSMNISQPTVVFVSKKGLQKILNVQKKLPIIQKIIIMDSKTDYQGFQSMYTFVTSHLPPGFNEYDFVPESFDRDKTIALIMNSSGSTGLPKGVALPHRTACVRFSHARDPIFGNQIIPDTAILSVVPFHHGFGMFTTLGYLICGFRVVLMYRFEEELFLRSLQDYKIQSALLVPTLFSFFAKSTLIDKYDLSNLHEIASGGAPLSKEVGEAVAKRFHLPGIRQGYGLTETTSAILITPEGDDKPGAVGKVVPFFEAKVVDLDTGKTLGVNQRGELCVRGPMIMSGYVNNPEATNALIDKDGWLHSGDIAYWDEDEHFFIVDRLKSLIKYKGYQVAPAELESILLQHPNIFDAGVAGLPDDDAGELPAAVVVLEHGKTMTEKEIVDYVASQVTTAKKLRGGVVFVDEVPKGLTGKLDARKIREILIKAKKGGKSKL
Excerpt: U.S. Tox21 Program National Center for Advancing Translational Sciences [NCATS] NIH Chemical Genomics Center [NCGC] U.S. Environmental Protection Agency [EPA] National Institutes of Environmental Health Sciences [NIEHS] National Toxicology Program [NTP] U.S. Food and Drug Administration [FDA] Tox21 Assay Overview: Firefly (Photinus pyralis) luciferase is one of the most commonly used transcriptional reporters. Firefly luciferase reporter-gene assays are generally considered one of the most sensitive assay types (Wood, 1995; Wood, 1998). However, it was initially observed, in 1991, by Thompson et al., that compounds that resemble the substrates of firefly luciferase (FLuc) can act as competitive inhibitors of the enzyme, and that these compounds, upon interaction with luciferase in the cell, can actually stabilize the protein and increase its half-life. Previous profiling work by other groups to determine the prevalence of compounds that affect FLuc enzymatic activity (PubChem AID 411) identified that ~3% of the MLSMR library (then at ~72K) inhibited FLuc. […] Thus the Tox21 10K library is profiled for activity against FLuc using a biochemical assay of purified FLuc and KM concentrations of FLuc substrates (D-luciferin and ATP).
These assay plates were then treated with 23nL of compound or DMSO using a Kalypsys pin tool, which allows for delivery of a 6-point interplate titration of each compound to the assay plate (quantitative HTS.) 1 uL of firefly luciferase mix (containing 50 mM Tris acetate, pH 7.6, 0.04 uM P. pyralis luciferase, 0.01% Tween, 0.05% BSA and dH2O) was then delivered by FRD to each well. Luciferase activity was then measured using a ViewLux CCD imager.
On the % scale 0 is the no-effect control and ±100 the full control effect.

SMILES	activity change, negative = inhibition	Potency
COc1cc(CNC(=O)CCCC/C=C/C(C)C)ccc1O	0.08%	
CC(C)(C)c1cc(C=O)cc(C(C)(C)C)c1O	1.03% [at 52.9 µM]	
CCCCCCCCCCCC(=O)OCC	3.73%	
O=C(OC1C[C@H]2CC[C@@H](C1)[N+]21CCCC1)C(O)(c1ccccc1)c1ccccc1 (stereo not given in full)	4.27% [at 52.9 µM]	
FC(F)(Cl)C(F)(Cl)Cl	1.4%	
Oc1ccc(Oc2ccccc2)cc1	0.62%	
O=C(O)c1ccc2cc(O)ccc2c1		62.4 µM (active)
CCn1nc(Cc2ccccc2)cc1C1CCN(C[C@H]2C[C@H](N(C)[C@@H](C(=O)O)C(C)C)C[C@@H]2c2cccc(F)c2)CC1	4.6%	
CC(COc1ccccc1)NC(C)C(O)c1ccc(O)cc1 (stereo not given)	1.4% [at 52.9 µM]	
Nc1nc(Cl)nc2c1ncn2[C@H]1C[C@H](O)[C@@H](CO)O1	1.18%	
CCc1ccc2c(c1)C(=O)c1ccccc1C2=O		5.03 µM (active)
CC(O)CN (stereo not given)	0.222%	
CCCCCCCCNC	2.96%	
O=C(O)COCC(=O)O	5.42%	
COc1ccc(/C(C)=C/C(=O)O)c(OC)c1	-1.54% [at 52.9 µM]	
COc1ccc(/C=C/c2cc(OC)cc(=O)o2)cc1		5.15 µM (active)
Cc1c(Cl)cccc1Nc1ccccc1C(=O)O	-3.21% [at 52.9 µM]	
CC(=O)Oc1cccc2c1C(=O)c1c(OC(C)=O)cc(C(=O)O)cc1C2=O	2.49% [at 52.9 µM]	
CC1=C(C)C(=O)C(CCCCC#CCCCC#CCO)=C(C)C1=O	0.298% [at 52.9 µM]	
C=C[Si]1(C)O[Si](C)(C=C)O[Si](C)(C=C)O[Si](C)(C=C)O1 (stereo not given)	2.19%	

SMILES	activity change, negative = inhibition	Potency
NC(=O)c1ccccc1	1.95%	
C=CC(O)CCCCC (stereo not given)	0.525%	
C=CC(=O)OCCCCCCCCCC	3.21%	
C=CC(C)(O)CC/C=C(/C)CCC=C(C)C (stereo not given)	11.2%	
c1ccc(CCNc2nc(-c3ccccc3)cs2)cc1		3.47 µM (active)
O=Cc1ccc([N+](=O)[O-])cc1	-3.08%	
C[C@]12CCC(=O)C=C1[C@@H]1C[C@@H]1[C@H]1[C@@H]3[C@@H]4C[C@@H]4[C@@]4(CCC(=O)O4)[C@@]3(C)CC[C@@H]12	-1.29% [at 52.9 µM]	
C=CCCC	-1.01%	
O=[N+]([O-])c1ccccc1CCO	-0.118%	
CCC(C(=O)O)c1ccc(N2Cc3ccccc3C2=O)cc1 (stereo not given)		9.77 µM (active)
CC(C(=O)O)c1ccc(/C=C2\CCCCC2=O)cc1 (stereo not given)		30.9 µM (active)
[O-][n+]1ccc(Cl)cc1	-1.98%	
OCC(O)c1ccccc1 (stereo not given)	2.33%	
Cc1nc(C)c(C)nc1C	-0.425%	
CC(=O)CC/C=C(\C)CC/C=C(\C)CC/C=C(\C)CCC=C(C)C	-0.312% [at 52.9 µM]	
CCCC(=O)OCc1ccccc1	-0.474%	
O=C(O)c1ccccc1[N+](=O)[O-]	2.54%	
O=C(Cl)c1cc(Cl)cc(Cl)c1	-7.52%	
CCOC(OCC)OCC	1.57%	
O=C(OCCCCCOC(=O)c1ccccc1)c1ccccc1	1.25%	
